Measurements taken from PubChem BioAssay AID1159580 (chemical genetic matrix, 2015).
Out of some 5,500 compounds screened, about 2,000 (36%) were called active. Inconclusive results (about 18%) are left out. No stated cut-off is given here; in the data, active means normalized growth mostly below about 0.91 (no sharp cut-off); inconclusive means no clear call, values can overlap the other calls; inactive means mostly above about 0.92. Some of the results follow.

Assay: chemical genetic growth profiling, strain panel (AID 1159580);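 further: tested at 20 µM; growth read once vehicle control cultures reached saturation at 30 °C; 1 = growth at the plate median or of vehicle wells; lower values mean less growth of the strain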
Details: growth OD

Measured: normalized growth

Cc1onc(-c2c(Cl)cccc2Cl)c1C(=O)N[C@@H]1C(=O)N2[C@@H]1SC(C)(C)[C@@H]2C(=O)O
active: S. cerevisiae deletion strains, locus YKR026C, strain gcn3, hits give low values 1.47 [resistant]
inactive: S. cerevisiae deletion strains, locus YJR066W, strain TOR1, hits give low values 0.946 | S. cerevisiae deletion strains, locus YJR075W, strain HOC1, hits give low values 1.02 | S. cerevisiae deletion strains, locus YKL009W, strain mrt4, hits give low values 0.986 | S. cerevisiae deletion strains, locus YKL068W, hits give low values 1.01 | S. cerevisiae deletion strains, locus YKL085W, strain MDH1 (second series), hits give low values 0.999 | S. cerevisiae deletion strains, locus YKL085W, strain MDH1, hits give low values 0.999 | S. cerevisiae deletion strains, locus YKL160W, strain elf1, hits give low values 0.982 | S. cerevisiae deletion strains, locus YKL190W, strain CNB1, hits give low values 1.01 | S. cerevisiae deletion strains, locus YKR001C, strain vps1, hits give low values 1 | S. cerevisiae deletion strains, locus YKR091W, strain srl3, hits give low values 1 | S. cerevisiae deletion strains, locus YLL001W, strain dnm1, hits give low values 0.962 | S. cerevisiae deletion strains, locus YLL026W, hits give low values 1 | S. cerevisiae deletion strains, locus YLL041C, strain sdh2, hits give low values 0.987 | S. cerevisiae deletion strains, locus YLR027C, strain aat2, hits give low values 0.991 | S. cerevisiae deletion strains, locus YLR039C, strain RIC1, hits give low values 1.03 | S. cerevisiae deletion strains, locus YLR058C, strain SHM2, hits give low values 1.02 | S. cerevisiae deletion strains, locus YLR102C, strain apc9, hits give low values 0.994 | S. cerevisiae deletion strains, locus YLR113W, strain HOG1, hits give low values 1.06 | S. cerevisiae deletion strains, locus YLR221C, strain rsa3, hits give low values 1.05 | S. cerevisiae deletion strains, locus YLR258W, strain gsy2, hits give low values 1.02 | S. cerevisiae deletion strains, locus YLR262C, strain YPT6 (second series), hits give low values 0.961 | S. cerevisiae deletion strains, locus YLR262C, strain YPT6, hits give low values 1.02 | S. cerevisiae deletion strains, locus YLR268W, strain sec22, hits give low values 0.987 | S. cerevisiae deletion strains, locus YLR320W, strain mms22, hits give low values 1.06 | S. cerevisiae deletion strains, locus YLR330W, strain CHS5, hits give low values 1.02 | S. cerevisiae deletion strains, locus YLR342W, strain FKS1 (second series), hits give low values 1.04 | S. cerevisiae deletion strains, locus YLR342W, strain FKS1, hits give low values 0.979 | S. cerevisiae deletion strains, locus YLR357W, strain rsc2, hits give low values 0.98 | S. cerevisiae deletion strains, locus YLR370C, strain arc18, hits give low values 1.01 | S. cerevisiae deletion strains, locus YLR371W, strain rom2, hits give low values 0.985 | S. cerevisiae deletion strains, locus YLR384C, strain iki3, hits give low values 0.977 | S. cerevisiae deletion strains, locus YLR418C, strain cdc73, hits give low values 0.946 | S. cerevisiae deletion strains, locus YML016C, strain PPZ1, hits give low values 1.02 | S. cerevisiae deletion strains, locus YML032C, strain rad52, hits give low values 0.987 | S. cerevisiae deletion strains, locus YML120C, strain ndi1, hits give low values 0.99 | S. cerevisiae deletion strains, locus YML124C, strain tub3, hits give low values 0.985 | S. cerevisiae deletion strains, locus YMR058W, strain fet3, hits give low values 1.01 | S. cerevisiae deletion strains, locus YMR078C, strain ctf18, hits give low values 0.991 | S. cerevisiae deletion strains, locus YMR125W, strain sto1, hits give low values 0.951 | S. cerevisiae deletion strains, locus YMR129W, hits give low values 0.997 | S. cerevisiae deletion strains, locus YMR205C, strain PFK2, hits give low values 0.984 | S. cerevisiae deletion strains, locus YMR223W, strain ubp8, hits give low values 0.973 | S. cerevisiae deletion strains, locus YMR231W, strain pep5, hits give low values 0.985 | S. cerevisiae deletion strains, locus YMR307W, strain GAS1, hits give low values 1.02 | S. cerevisiae deletion strains, locus YNL067W, strain RPL9B, hits give low values 1 | S. cerevisiae deletion strains, locus YNL071W, strain lat1, hits give low values 0.998 | S. cerevisiae deletion strains, locus YNL128W, strain TEP1, hits give low values 1.01 | S. cerevisiae deletion strains, locus YNL183C, strain NPR1, hits give low values 1 | S. cerevisiae deletion strains, locus YNL209W, strain ssb2, hits give low values 1.02 | S. cerevisiae deletion strains, locus YNL233W, strain BNI4, hits give low values 0.997 | S. cerevisiae deletion strains, locus YNL248C, strain rpa49, hits give low values 1.03 | S. cerevisiae deletion strains, locus YNL250W, strain rad50, hits give low values 0.989 | S. cerevisiae deletion strains, locus YNL271C, strain bni1, hits give low values 0.98 | S. cerevisiae deletion strains, locus YNL298W, strain CLA4, hits give low values 0.999 | S. cerevisiae deletion strains, locus YNL307C, strain MCK1, hits give low values 0.987 | S. cerevisiae deletion strains, locus YNL322C, strain KRE1 (second series), hits give low values 0.965 | S. cerevisiae deletion strains, locus YNL322C, strain KRE1, hits give low values 1.01 | S. cerevisiae deletion strains, locus YNR049C, strain mso1, hits give low values 0.991 | S. cerevisiae deletion strains, locus YNR052C, strain pop2, hits give low values 0.997 | S. cerevisiae deletion strains, locus YOL006C, strain TOP1, hits give low values 1.03 | S. cerevisiae deletion strains, locus YOL012C, strain htz1 1.88 | S. cerevisiae deletion strains, locus YOL147C, strain pex11, hits give low values 0.987 | S. cerevisiae deletion strains, locus YOR001W, strain rrp6, hits give low values 0.972 | S. cerevisiae deletion strains, locus YOR061W, strain CKA2, hits give low values 1.03 | S. cerevisiae deletion strains, locus YOR069W, strain VPS5, hits give low values 1.02 | S. cerevisiae deletion strains, locus YOR070C, strain gyp1, hits give low values 1.01 | S. cerevisiae deletion strains, locus YOR080W, strain dia2, hits give low values 0.967 | S. cerevisiae deletion strains, locus YOR083W, strain WHI5, hits give low values 0.964 | S. cerevisiae deletion strains, locus YOR106W, strain vam3, hits give low values 0.957 | S. cerevisiae deletion strains, locus YOR136W, strain idh2, hits give low values 0.988 | S. cerevisiae deletion strains, locus YOR144C, strain elg1, hits give low values 0.989 | S. cerevisiae deletion strains, locus YOR184W, strain ser1, hits give low values 0.978 | S. cerevisiae deletion strains, locus YOR231W, strain MKK1, hits give low values 1.06 | S. cerevisiae deletion strains, locus YOR265W, strain rbl2, hits give low values 0.985 | S. cerevisiae deletion strains, locus YOR270C, strain vph1, hits give low values 0.995 | S. cerevisiae deletion strains, locus YOR290C, strain snf2, hits give low values 1.03 | S. cerevisiae deletion strains, locus YOR316C, strain cot1, hits give low values 0.998 | S. cerevisiae deletion strains, locus YPL051W, strain arl3, hits give low values 1.01 | S. cerevisiae deletion strains, locus YPL078C, strain atp4, hits give low values 0.951 | S. cerevisiae deletion strains, locus YPL106C, strain sse1, hits give low values 0.964 | S. cerevisiae deletion strains, locus YPL240C, strain hsp82, hits give low values 0.998 | S. cerevisiae deletion strains, locus YPL241C, strain CIN2, hits give low values 1.02 | S. cerevisiae deletion strains, locus YPL256C, strain CLN2, hits give low values 1.04 | S. cerevisiae deletion strains, locus YPR119W, strain clb2, hits give low values 0.99 | S. cerevisiae deletion strains, locus YPR141C, strain kar3, hits give low values 1 | S. cerevisiae deletion strains, locus YPR163C, strain tif3, hits give low values 0.998 | S. cerevisiae deletion strains, locus YPR167C, strain met16, hits give low values 0.985 | S. cerevisiae deletion strains, strain wtn01, hits give low values 0.97 | S. cerevisiae strains, strain wild type, hits give low values 1.02
